Hit rate of the full screen: of about 400,000 compounds, about 2,100 (0.53%) were called active. Another 14% or so got no clear call; they are omitted. The rule behind the calls is not given here. The sample as a whole holds a higher share of actives than the screen did.

Ataxin-2 (Homo sapiens), sequence (Q99700 whole entry): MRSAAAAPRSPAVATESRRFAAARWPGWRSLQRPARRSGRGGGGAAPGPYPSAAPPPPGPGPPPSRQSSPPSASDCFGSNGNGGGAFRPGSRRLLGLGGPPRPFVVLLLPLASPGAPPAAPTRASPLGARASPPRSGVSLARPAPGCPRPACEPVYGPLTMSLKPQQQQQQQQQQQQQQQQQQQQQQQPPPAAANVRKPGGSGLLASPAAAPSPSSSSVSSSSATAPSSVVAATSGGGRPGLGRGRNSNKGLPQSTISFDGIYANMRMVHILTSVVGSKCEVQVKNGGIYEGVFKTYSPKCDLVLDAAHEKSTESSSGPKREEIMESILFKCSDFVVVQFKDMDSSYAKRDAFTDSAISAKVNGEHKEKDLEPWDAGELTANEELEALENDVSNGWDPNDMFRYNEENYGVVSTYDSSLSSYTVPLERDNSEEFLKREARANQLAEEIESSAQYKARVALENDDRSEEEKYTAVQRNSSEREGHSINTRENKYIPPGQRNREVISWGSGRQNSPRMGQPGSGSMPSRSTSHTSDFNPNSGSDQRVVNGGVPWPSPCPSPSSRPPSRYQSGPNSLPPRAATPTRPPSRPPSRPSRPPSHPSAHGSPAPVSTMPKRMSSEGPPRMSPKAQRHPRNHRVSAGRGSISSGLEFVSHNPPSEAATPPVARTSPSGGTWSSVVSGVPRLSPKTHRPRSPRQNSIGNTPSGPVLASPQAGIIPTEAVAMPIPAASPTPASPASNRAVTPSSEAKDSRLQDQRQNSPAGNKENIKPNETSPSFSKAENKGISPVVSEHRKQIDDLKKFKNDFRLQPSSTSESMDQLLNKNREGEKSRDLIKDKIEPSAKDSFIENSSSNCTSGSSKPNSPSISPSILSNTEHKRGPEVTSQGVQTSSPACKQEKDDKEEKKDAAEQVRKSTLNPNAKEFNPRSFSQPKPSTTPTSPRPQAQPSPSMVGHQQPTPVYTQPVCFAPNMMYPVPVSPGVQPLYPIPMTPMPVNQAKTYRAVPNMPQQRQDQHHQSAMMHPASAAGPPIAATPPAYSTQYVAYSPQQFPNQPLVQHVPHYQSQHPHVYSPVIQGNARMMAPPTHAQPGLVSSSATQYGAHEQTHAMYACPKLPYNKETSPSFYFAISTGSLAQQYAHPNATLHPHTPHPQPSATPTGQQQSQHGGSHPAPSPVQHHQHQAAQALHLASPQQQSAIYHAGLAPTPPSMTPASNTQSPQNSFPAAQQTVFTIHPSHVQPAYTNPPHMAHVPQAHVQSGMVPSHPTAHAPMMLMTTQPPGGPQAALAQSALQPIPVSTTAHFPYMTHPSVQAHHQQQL

This test has as its target Ataxin-2 (Homo sapiens) (UniProt Q99700). Description: qHTS for Inhibitors of ATXN expression. It is filed as functional.
As for `O=S(=O)(c1ccc(SCCOc2ccccc2)nc1)N1CCCC1`, the Potency result was “inactive”.
Take `Cc1cccc2nc(CSc3nc4nncc-4c(O)n3-c3cccc(Cl)c3)cc(=O)n12`: the Potency was 35.5 µM (active).
With `CC1(C)C=Cc2c(c3c(c4c(=O)c(-c5ccc(O)cc5)coc24)OC(C)(C)CC3)O1` the figure was 35.5 µM (active); with `COc1cccc(C2Oc3ccccc3C3CC(c4cccs4)=NN32)c1` (stereo not given), “inactive”; with `Cc1ccc(-c2cc(C(=O)OCC(=O)N(C)C3CCS(=O)(=O)C3)c3ccccc3n2)o1` (stereo not given), “inactive”.
`CC(C)CN(CC(C)C)C(S)=Nc1ccc(Cl)cc1`: the Potency entry is “inactive”.
For `Cc1ccc(C(=O)COC(=O)CCC(=O)NC2CCCCC2)cc1[N+](=O)[O-]`, the Potency entry was “inactive”.
The same measure for `CCOC(=O)C1CCCN(S(=O)(=O)c2ccc3c4c(cccc24)C(=O)N3CC)C1` (stereo not given): “inactive”; for `Cc1nc(Cl)c(C(=O)NCc2ccccc2)c(C)c1Cl`: “inactive”.
Take `COC(=O)c1ccc(C)c(NC(=O)CSc2nc3nc(O)cc(O)c3s2)c1`: the Potency result was “inactive”.
With `CCCn1nnc(NC(=S)NC(=O)c2ccccc2OC)n1`, the Potency result was “inactive”.
The same measure for `c1ccc(-c2nc(N3CCCC3)nc3ccccc23)cc1`: “inactive”.
The same measure for `CC(C)NC(=O)Nc1ccc2c(c1)C(=O)N([C@H](C)CO)C[C@H](C)[C@@H](CN(C)Cc1ccc(C(F)(F)F)cc1)OCCCC[C@H](C)O2`: 20 µM (active).
The same measure for `Cc1ccc(O)c(Nc2c3ccccc3nc3ccccc23)c1`: “inactive”; for `Cc1cc(C)c(CN2CCN(CCCn3cnc(C(=O)Nc4ccc(C)c(C)c4)n3)CC2)c(C)c1`: 35.5 µM (active).
Take `CCc1ccc(C2=C(C)C(N3CCC(C(=O)Nc4ccc(F)cc4)CC3)=NS2(=O)=O)cc1`: the Potency was 39.8 µM (active).
With `COCCCNC(=O)/C(C#N)=C/c1c(N2CCN(C)CC2)nc2c(C)cccn2c1=O` the entry was “inactive”; with `CCOc1ccc(-c2c(=O)n(OCc3nc4ccccc4[nH]3)c3ccccc3[n+]2[O-])cc1`, “inactive”; with `CCC(C)N1C(=O)S/C(=C/c2ccc(N3CCOCC3)cc2C)C1=O` (stereo not given), “inactive”.
With `CCC(C)Sc1ccc(-c2nc3cnccn3c2NC2CCCCC2)cc1` (stereo not given) the entry was “inactive”; with `OCCN1CCN(c2ncnc3c2ncn3[C@H]2CN(Cc3ccc(-c4ccccc4)cc3)C[C@@H](CO)O2)CC1`, 39.8 µM (active); with `O=c1c2ccccc2[nH]c2ccccc12`, “inactive”.
With `CCN(CC)CCNC(=O)CSc1c2c(nc3cc(Cl)ccc13)CCCC2` the figure was 35.5 µM (active).
Take `CC[C@H](C)/C=C(C)/C=C/C1=CC2=CC(=O)[C@]3(C)OC(=O)[C@@H](C(C)=O)[C@@H]3C2=CO1`: the Potency result is “inactive”.
With `N=c1c(C(=O)NCC2CCCO2)cc2c(=O)n3ccccc3nc2n1Cc1ccccc1Cl` (stereo not given) the entry was “inactive”.
The same measure for `CCOc1ccc(N(C)S(=O)(=O)c2c[nH]cn2)cc1`: “inactive”; for `CC(C)CC(N)c1csc(NC(=O)c2cc(C(C)(C)C)nn2Cc2ccccc2)n1` (stereo not given): 31.6 µM (active); for `CCOc1ccc(NC(S)=Nc2cccnc2)cc1`: “inactive”.
The same measure for `O=C1OCCN1C(=O)[C@H]1[C@H](c2ccc(Cl)cc2)C(c2ccc(F)cc2)=NN1c1ccc(Br)cc1`: “inactive”.
Turning to `Cc1ccc(OCCCCN2CCCCC2)cc1`, the Potency entry is “inactive”.
The same measure for `O=C1C2CC(O)CN2C(=S)N1Cc1ccccc1` (stereo not given): “inactive”.
With `CN(C)c1ccc(N=Nc2ccccc2C(=O)OCC(=O)NC2CCCC2)cc1` the figure was 28.2 µM (active); with `COCCN(CCOC)C(=O)CSc1ccc(S(=O)(=O)N2CCN(C)CC2)cn1`, “inactive”; with `COc1ccccc1C(=O)NCCC(=O)N1CCN(S(=O)(=O)c2cccc(Cl)c2)CC1`, “inactive”.
The same measure for `NNc1nc(-c2ccccc2)c2ccccc2n1`: “inactive”; for `Cc1ccc(CC2(OCCN(C)C)CCC(C(C)(C)C)CC2)cc1` (stereo not given): 42.3 µM (active); for `CCOC(=O)C1(Cc2cccc(Cl)c2)CCCN(C(=O)CCSC)C1` (stereo not given): “inactive”.
In the case of `CN1CCN(c2ccc(S(=O)(=O)N3CCCCC3)cc2NC(=O)c2cccc([N+](=O)[O-])c2)CC1`, the Potency entry was “inactive”.
The same measure for `CC(C)=CCC/C(C)=C/CNC(=O)C[C@H]1C[C@H](C(=O)N(C(C)C)C(C)C)[C@@]2(C)c3[nH]c4cc(CCC(=O)N(C)C)ccc4c3CCN2C1=O`: 20 µM (active); for `Cn1c(=O)c2c(nc(NCc3ccccc3)n2Cc2ccc(Cl)c(Cl)c2)n(C)c1=O`: 35.5 µM (active).
Regarding `O=C1C=CC(=O)C(CNc2ccc(C(=O)OCc3ccccc3)cc2)=C1`, the Potency is 23.8 µM (active).
The same measure for `COc1cc(C)c(/C=C(\C#N)C(=O)Nc2ccc(C)cc2)cc1C(C)C`: “inactive”.
With `Cc1ccc2sc(N(CCCN(C)C)C(=O)c3ccc(Br)s3)nc2c1C` the figure was 35.5 µM (active).
For `CC1CN(Cc2cc(=O)oc3cc(O)ccc23)CC(C)O1` (stereo not given), the Potency entry is “inactive”.
With `O=C1OC(C(=O)Nc2ccc(Cl)c(C(F)(F)F)c2)Cc2ccccc21` (stereo not given) the entry was “inactive”; with `C=CCN1C(=O)/C(=C2\C(=O)Nc3ccccc32)S/C1=N/c1ccc(O)cc1`, 31.6 µM (active); with `O=C1OC(c2ccccc2)(c2cc(Br)ccc2O)c2ccccc21` (stereo not given), 35.5 µM (active).
The same measure for `Cc1cc(C)cc(NC(=O)COC(=O)[C@@H](NC(=O)c2ccco2)C(C)C)c1`: “inactive”; for `COc1ccc(-c2cc(=O)oc3cc(O)ccc23)cc1`: “inactive”.
The same measure for `O=C1OCCN1C(=O)[C@H]1[C@H](c2ccccc2)C(c2cccc(Cl)c2)=NN1c1ccc(Br)cc1`: “inactive”.
For the molecule `CCOC(=O)Nc1ccc2c(c1)C(=NNC(N)=S)c1ccccc1-2`, the Potency is 31.6 µM (active).
The same measure for `CCCCNC(=O)CN1C(=O)c2cccc(N)c2C1=O`: “inactive”; for `CCCC(C)NC(=O)c1cc(S(=O)(=O)N2CCCCCC2)ccc1OC` (stereo not given): “inactive”; for `Cc1nc2nc(-c3ccccc3)cn2nc1C`: “inactive”.
Take `COc1ccc(-c2nc3ccc(NS(=O)(=O)c4ccc(C)cc4)cc3o2)cc1`: the Potency was 39.8 µM (active).
On to `O=C(Nc1cccc(S(=O)(=O)N2CCCCCC2)c1)c1ccc(O)nc1`, for which the Potency entry is “inactive”.
With `O=C1OCCN1C(=O)[C@H]1[C@H](c2ccc(F)cc2)C(c2cccc(Cl)c2)=NN1c1ccc(Br)cc1` the entry was “inactive”; with `Cc1cccn2c(=O)c3cc(C(=O)NCc4cccnc4)c(=N)n(C(C)C)c3nc12`, “inactive”.
With `CC(C)C(NC(=O)C1CCCCC1)C(=O)NC1CCCC(C)C1C` (stereo not given) the entry was “inactive”; with `Cc1ccn2c(Nc3ccccc3C)c(-c3ccccn3)nc2c1`, 15.8 µM (active).
With `CCC(C)Sc1nc(O)c2cnn(-c3ccc(F)cc3)c2n1` (stereo not given) the entry was “inactive”; with `CCC(=O)Oc1c(C(=O)CC)cc2c(C)cc(=O)oc2c1C`, “inactive”.
Consider `COc1ccccc1CNC(=O)Cc1cc(O)nc(O)n1`, for which the Potency result was “inactive”.
The same measure for `COc1ccc2noc3c2c1C(=O)c1ccccc1-3`: 39.8 µM (active); for `Cc1ccccc1CN(C)C1CCN(C)CC1`: “inactive”.

(Values after ChEMBL document CHEMBL1201862, “PubChem BioAssay data set” (2004).)
